Assay results reported in PubChem BioAssay AID504734 (The Scripps Research Institute Molecular Screening Center, 2011).
About 730 (0.21%) of roughly 340,000 compounds were called active. The full list was thinned out, with actives kept by preference. Values without a mark were called inactive.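 Rule for the calls: active = inhibition above the mean over all tested compounds plus 3 SD (cut at about 21% in these data); inactive = the rest.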

Molecular target: Toll-like receptor 9 (Homo sapiens) + Myeloid differentiation primary response protein MyD88 (Homo sapiens) (UniProt Q9NR96+Q99836)
Sequence (Q99836 whole entry, looked up): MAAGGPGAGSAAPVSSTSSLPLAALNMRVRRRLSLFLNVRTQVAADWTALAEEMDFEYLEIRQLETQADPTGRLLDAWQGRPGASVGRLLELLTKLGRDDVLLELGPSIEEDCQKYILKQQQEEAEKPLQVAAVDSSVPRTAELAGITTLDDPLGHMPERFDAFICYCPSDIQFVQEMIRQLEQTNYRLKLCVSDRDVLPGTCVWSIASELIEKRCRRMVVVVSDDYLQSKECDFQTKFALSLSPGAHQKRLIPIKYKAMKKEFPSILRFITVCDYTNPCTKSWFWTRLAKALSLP
Sequence (Q9NR96 whole entry, looked up): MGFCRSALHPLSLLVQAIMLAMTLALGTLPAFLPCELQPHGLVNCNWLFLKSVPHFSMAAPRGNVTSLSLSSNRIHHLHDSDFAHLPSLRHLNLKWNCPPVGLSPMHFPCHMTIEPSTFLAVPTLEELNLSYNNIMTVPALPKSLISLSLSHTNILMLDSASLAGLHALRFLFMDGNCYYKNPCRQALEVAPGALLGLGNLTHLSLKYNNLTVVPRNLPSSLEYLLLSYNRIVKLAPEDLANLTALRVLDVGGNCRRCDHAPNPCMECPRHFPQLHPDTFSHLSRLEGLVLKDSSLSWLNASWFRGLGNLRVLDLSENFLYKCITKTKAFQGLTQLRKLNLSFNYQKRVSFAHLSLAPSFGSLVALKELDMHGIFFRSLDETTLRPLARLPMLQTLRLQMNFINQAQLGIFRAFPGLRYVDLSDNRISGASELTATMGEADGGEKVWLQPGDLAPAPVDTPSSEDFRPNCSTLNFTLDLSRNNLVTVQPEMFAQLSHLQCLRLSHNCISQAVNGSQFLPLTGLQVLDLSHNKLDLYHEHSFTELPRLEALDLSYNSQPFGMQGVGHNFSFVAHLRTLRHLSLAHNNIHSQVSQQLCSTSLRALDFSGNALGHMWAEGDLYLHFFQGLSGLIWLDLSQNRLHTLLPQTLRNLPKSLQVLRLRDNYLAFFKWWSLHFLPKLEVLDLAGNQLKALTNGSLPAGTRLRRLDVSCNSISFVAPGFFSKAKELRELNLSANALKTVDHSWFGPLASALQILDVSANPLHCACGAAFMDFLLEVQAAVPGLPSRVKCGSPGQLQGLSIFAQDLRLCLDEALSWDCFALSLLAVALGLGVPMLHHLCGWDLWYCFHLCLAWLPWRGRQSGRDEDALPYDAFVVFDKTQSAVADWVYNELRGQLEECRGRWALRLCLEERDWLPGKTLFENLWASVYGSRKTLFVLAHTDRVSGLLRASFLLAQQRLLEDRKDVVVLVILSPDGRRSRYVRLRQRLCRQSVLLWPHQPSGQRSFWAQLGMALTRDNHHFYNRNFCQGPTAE
Experiment: inhibitors of TLR9-MyD88 association in cells, primary screen, cell-based, CHO, BLA complementation, fluorescence (AID 504734);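 note: 0% = DMSO only wells and 100% = clavulanate BLA inhibitor control wells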
Conditions: CHO BLA complementation TLR9-MyD88, CCF4 FRET ratio; at 4.98 µM; stronger effect = higher value

Row | Structure (SMILES) | inhibition
1 | CCc1ccccc1NC(=O)CN1CCN(C(=O)c2cc(C3CC3)nn2-c2ccccc2)CC1 | -43.9%
2 | COc1ccccc1C(=O)NC(=S)Nc1ccc(N2CCOCC2)cc1 | -9.36%
3 | Cc1ccn(CC(=O)NC2CCCN(Cc3ccccc3F)C2)n1 (stereo not given) | 9%
4 | CCOC(=O)c1c(NC(=S)SC)sc(C(=O)N2CCc3ccccc3C2)c1C | -0.74%
5 | Cc1ccc(C(=O)N2CCCc3ccccc32)c(Cl)c1 | -5.91%
6 | C[C@H]1CN([C@@H](C)CO)C(=O)CCCn2nncc2CO[C@@H]1CN(C)Cc1ccc(Oc2ccccc2)cc1 | 0.54%
7 | COc1ccc(CCNC(=O)CN(c2ccccc2)S(=O)(=O)c2ccccc2)cc1 | 0.66%
8 | CCOc1cccc(=O)c2c(C)n(CC3CCCO3)c(C)c12 (stereo not given) | 1.31%
9 | Cc1cc(Nc2ccc(C)c(C)c2)n2ncnc2n1 | -6.42%
10 | Nc1cc(C(=O)N2CCN(c3ccccc3Cl)CC2)ccc1N1CC2CC(C1)c1cccc(=O)n1C2 (stereo not given) | -8.79%
11 | COc1cccc(C(=O)OCc2cc(=O)oc3c(C)c(C)ccc23)c1OC | -5.33%
12 | CCN(Cc1ccncc1)C(=S)Nc1ccccc1C | 3.02%
13 | O=C(CCN1C(=O)c2ccccc2C1=O)NNC(=O)c1ccc(Cl)cc1Cl | 29.1% (active)
14 | Oc1ccc2ccc3cccc[n+]3c2c1 | 30.4% (active)
15 | CCN(CC)C(=O)C1=C(C)N(Cc2ccc(OC)cc2)C(=O)C(CC(=O)NCCCCc2ccccc2)C1 (stereo not given) | -3.92%
16 | Cn1ncc([N+](=O)[O-])c1C(=O)Nc1cc(Cl)ccc1Cl | -11.5%
17 | COc1cc(C=NC2CCCCC2)ccc1O | -10.8%
18 | COc1ccc(NC(=O)CSc2nnnn2-c2cccc(OC)c2)cc1 | 13.5%
19 | Cc1sc2ncnc(SCC(=O)NC3CCS(=O)(=O)C3)c2c1C (stereo not given) | -4.28%
20 | CC1(C)OC(=O)C2=C(CC(c3ccccc3)OC2CCc2ccccc2)O1 (stereo not given) | -19.4%
21 | CC(C)CCOc1ccc(C(=O)Nc2cc(S(=O)(=O)N3CCOCC3)ccc2N2CCOCC2)cc1 | 3.89%
22 | COc1cc2[nH]c(O)c(C=O)c2cc1OC | -8.58%
23 | O=C1C(Cl)=C(Oc2ccccc2)C(=O)c2ccccc21 | 56.9% (active)
24 | C[C@H]1CN([C@@H](C)CO)C(=O)CCCn2cc(nn2)CO[C@@H]1CN(C)S(=O)(=O)c1cccs1 | -3.23%
25 | C[C@H]1Cn2cnc(C(=O)N[C@H](C)c3ccccc3)c2C(=O)N1 | -9.33%
26 | Nc1ccccc1-c1nc2ccncc2[nH]1 | 5.69%
27 | CCCCCCn1c(=O)n2n(c1=O)C[C@]1(OC(=O)NCc3ccc(OC)c(OC)c3)CN(S(=O)(=O)c3ccc(C)cc3)C[C@]1(O)C2 | -2.87%
28 | CCC1NC(=O)c2cccnc2-n2c1nc1ccc(C)cc1c2=O (stereo not given) | 8.64%

Row | Structure (SMILES) | inhibition
29 | Cc1cccc(COc2ccccc2/C=N/Nc2ccc([N+](=O)[O-])cc2)c1 | 21.7% (active)
30 | Cn1nc(N)c2ncc(C(Cl)(Cl)Cl)nc21 | -17.4%
31 | CCN(CC)CCCC(C)n1c2nc(=O)[nH]c(=O)c-2nc2cc(Cl)ccc21 (stereo not given) | 22.6% (active)
32 | CCN1CCN(CCNC(=O)c2ccc3c(c2)NC(=O)/C(=C\c2cccc(Cl)c2)S3)CC1 | 13.2%
33 | O=[N+]([O-])c1cccc(/C=N/Nc2ncc(Br)cn2)c1 | -10.4%
34 | Cn1cnnc1SCc1nnc(-c2ccccc2Br)o1 | -5.92%
35 | O=[N+]([O-])c1ccc(N/N=C/c2ccccc2)cc1 | 21.1% (active)
36 | CC1(C)CC(=O)NC=C(c2ccccc2)C1 | -4.24%
37 | O=C(Nc1ccc2ccccc2c1)Nc1ccc2snnc2c1 | 22.2% (active)
38 | COc1ccccc1CSc1ncc(-c2ccc([N+](=O)[O-])cc2)[nH]1 | 21.5% (active)
39 | NC(=O)C1(Nc2ccccc2Cl)CCCC1 | -10.1%
40 | C[C@@H]1CN([C@@H](C)CO)S(=O)(=O)c2ccc(-c3ccc(C(=O)N(C)C)cc3)cc2O[C@@H]1CN(C)Cc1ccccc1C(=O)O | -6.78%
41 | CCCCCCN1C[C@H](O)[C@@H](n2cc(C3CC3)nn2)C[C@@H]1c1ccc(Cl)cc1 | 2.49%
42 | C[C@@H]1CN([C@@H](C)CO)C(=O)c2cc(Br)cnc2O[C@@H]1CN(C)C(=O)C1CCCCC1 | 4.79%
43 | CNC(=S)N/N=C/c1ccc(OCc2ccccc2)c(Br)c1 | 29.9% (active)
44 | CCOc1cc(/C=N/NC(=O)c2c(C)nc3ccc(Cl)cn23)ccc1O | -2.46%
45 | Cc1noc(C)c1NC(=O)N(C)C[C@@H]1Oc2cc(Br)ccc2S(=O)(=O)N([C@@H](C)CO)C[C@H]1C | 6.19%
46 | Nc1nnc(SCC(=O)Nc2ccc3nc(SCC(=O)Nc4ccccc4)sc3c2)s1 | 0.67%
47 | COC(=O)Cc1cc(=O)oc2c(C)c(O)ccc12 | 21.6% (active)
48 | C[C@@H]1CN([C@@H](C)CO)C(=O)c2c(c3ccccc3n2C)-c2ccccc2CO[C@H]1CN(C)C(=O)C1CC1 | -4%
49 | O=C(COC(=O)c1c2c(nc3ccccc13)CCCC2)c1ccc(Br)s1 | -5.16%
50 | Nc1cccc(-c2cc(-c3ccccc3)nc(-c3cccc(N)c3)n2)c1 | 4.91%
51 | Nc1cc(=O)c2[nH]cnc2[nH]1 | 2.53%
52 | Cc1cc(C)c2c(=O)n3c(nc2c1)C(CC(C)C)NC(=O)c1cc2ccccc2cc1-3 (stereo not given) | 9.57%
53 | CCOC(=O)c1cc(-c2sc(NC(=O)c3ccccc3)nc2C)n(CCO)n1 | 2.6%
54 | COc1cc(C(=O)N2CCN(C)CC2)cc(OC)c1OC | 8.16%
55 | Cc1cc(C)cc(NC(=O)CCN2C(=O)c3ccccc3C2=O)c1 | -4.31%
